# PNC inhibitor = inhibitors of perinucleolar compartment assembly; PC3M PTB-GFP, PNC prevalence imaging, 16 h; stronger effect = lower value; activity change (PNC), negative = inhibition, % at 10 µM; hit rate 3.1% among 140,000;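 active = readout at or below -70, meaning at least 70% loss of cells showing the perinucleolar compartment, a nuclear body marking cancer cells; inconclusive = readout between -30 and a set limit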;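 note: plate controls were DMSO wells for no effect and camptothecin positive control wells for full effect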
#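 PC3M cells stably expressing PTB-GFP, 750–1000 cells/well, treated 16 h at 37 °C with compound (23 nl of library stock), in duplicate. After paraformaldehyde fixation and Hoechst stain, imaged at 20x; PNC prevalence scored by image analysis.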
# HPGD block = HPGD (human) dehydrogenase inhibition | Potency, µM, for inactives: top-dose activity change, negative = inhibition, usual class: inhibitors | P15428 | AID 894 | hit rate 4.3% among 150,000 | purified HPGD, NADH fluorescence kinetic, PGE2 substrate; note: potency is the fitted concentration of half-maximal effect
# Target sequence (P15428 whole entry, looked up): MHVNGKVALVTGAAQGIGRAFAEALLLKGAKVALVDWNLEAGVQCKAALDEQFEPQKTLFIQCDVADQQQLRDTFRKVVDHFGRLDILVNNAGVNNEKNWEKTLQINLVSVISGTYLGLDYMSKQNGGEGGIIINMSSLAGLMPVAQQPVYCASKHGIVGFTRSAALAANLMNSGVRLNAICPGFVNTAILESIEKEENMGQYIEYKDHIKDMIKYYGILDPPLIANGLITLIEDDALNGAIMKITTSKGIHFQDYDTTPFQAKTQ
#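 NADH formation kinetics: reaction with 30 uM PGE2 and 1 mM NAD+ (final), 20 nM enzyme, Tris-HCl pH 8 with Tween 20, after 15 min compound preincubation at room temperature. Fluorescence change, last versus first of five reads.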
# ALDH1A1 inh = inhibitors of human aldehyde dehydrogenase 1A1. Purified ALDH1A1, NADH fluorescence, propionaldehyde substrate. Potency, µM (top dose mostly 75.3 µM), for inactives: at the highest dose activity, negative = inhibition, hits mostly inhibitors. hit rate 7.3% among 220,000;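 note: potency is the fitted concentration of half-maximal effect; plate controls were no enzyme wells and a reference inhibitor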
# * hit, by the source's call; u = inconclusive; x = no result given; [ ] = another dose, or the depositor's remark. The list is not random: actives were taken first. Their share in the collection is about 11%. Unless noted, calls come from the whole dose curve; as a rule, active = well fitted inhibition curve with a large enough effect (not every such curve was filed as active); inconclusive = small, poorly fitted or top-dose-only effect, or another doubt; inactive = no such curve, though single readings can be large or run the other way. Unless noted, % is set by controls: 0 for no effect and ±100 for the full control effect.
SMILES,PNC inhibitor,HPGD block,ALDH1A1 inh
COc1cccc(-n2nnnc2SCC(=O)Nc2cccc(NC(C)=O)c2)c1,-14,-21%,7.1µM*
O=C(CCNc1ccc(F)cc1)c1cccc([N+](=O)[O-])c1,14,4%,0.22µM*
NS(=O)(=O)c1ccc(N/C=C\C(=O)c2ccc3ccccc3c2)cc1,u,-14%,u
COc1ccc2c(c1)CCc1sc(NC(=O)c3ccc(C)cc3)nc1-2,-10,u,u
CC(CS(=O)(=O)c1cccc2cccnc12)N1CCCCC1 (stereo unspecified),44,x,20µM*
COc1cc2c(cc1OC)C(C(=O)NCC1COc3ccccc3O1)C(c1cccnc1)N(C)C2=O (stereo unspecified),-2,-12%,-4%
O=C(NCC(c1cccs1)N1CCOCC1)c1ccc(Cl)c([N+](=O)[O-])c1 (stereo unspecified),-3,4%,10%
Cc1noc(C)c1C(=O)N1CCCC(C(=O)c2cccc(OC(C)C)c2)C1 (stereo unspecified),x,x,-7%
CCN(CC)C(=O)Cn1cnc2sc(C(=O)N3CCN(Cc4ccc5c(c4)OCO5)CC3)c(C)c2c1=O,x,x,-14%
O=[N+]([O-])c1ccc(N/N=C2/CCCCC2c2ccccn2)cc1 (stereo unspecified),-28,-14%,0.045µM*
CCOC(=O)N1CCN(C(=O)C2CCC(CNS(=O)(=O)c3ccccc3)CC2)CC1 (stereo unspecified),-28,-5%,u
CC(C(=O)NCc1cccs1)N1C(=O)c2ccccc2C1=O (stereo unspecified),-2,4%,6%
CCOC(=O)NCc1ccc(S(=O)(=O)Nc2ccccc2C)cc1,-24,-2%,5%
CCN(CCNC(=O)c1ccc(CSc2nc3ccncc3[nH]2)cc1)c1ccccc1,-30,-13%,-9%
CCCn1c(SCC(=O)Nc2ccc(OC)cc2)nnc1-c1ccncc1,29,-7%,5%
O=C(OCc1nnc(-c2ccccc2)o1)c1ccc(S(=O)(=O)NCc2ccco2)cc1,27,11µM*,15%
CC1(C)Cc2nc3nc(SCC(=O)NCc4ccccc4)n(-c4ccccc4)c(=O)c3cc2CO1,99,-7%,3.5µM*
CC(C)N(Cc1nc(-c2ccccc2)no1)C(=O)c1ccc(Cl)cc1,8,-10%,0%
CCOC(=O)C1(C)C=C(Nc2ccc(OC)cc2)C(=O)N1c1ccc(OC)cc1 (stereo unspecified),25,u,2.8µM*
Cc1ccc(NC(=O)NC(=O)CSc2nnc(-c3ccc(Cl)cc3Cl)n2N)c(C)c1,u,-27%,u
NCCCCCCNS(=O)(=O)c1cccc2ccccc12,x,-26%,13µM*
O=C(NCCc1c[nH]c2ccccc12)C(F)(F)F,6,-24%,-12%
CCOC(=O)N1CCN(C(=O)c2ccc(OCC)cc2)CC1,x,x,2%
CCN(CC)c1ccc(CNC23CN4CN(CN(C4)C2)C3)cc1,29,-12%,5µM*
CCc1cccc(CC)c1NC(=O)COC(=O)CC1c2ccccc2CCN1S(=O)(=O)c1ccccc1 (stereo unspecified),-14,-12%,14%
SMILES,PNC inhibitor,HPGD block,ALDH1A1 inh
Cc1cc2ccccn2c1C(C[N+](=O)[O-])c1ccc(N(C)C)cc1 (stereo unspecified),-21,-19%,u
COC(=O)NC(CC(C)=O)c1ccc2c(c1)OCO2 (stereo unspecified),x,x,9%[13.5 µM]
Cc1nc(NC(=S)NC(=O)c2cccs2)sc1C(=O)N(C)C,-20,22µM*,4.5µM*
COc1ccc(CCC(C)Nc2ccc(F)cc2)cc1 (stereo unspecified),21,-13%,6%
C/C(CC1(O)C(=O)N(Cc2ccccc2)c2ccccc21)=N\O (stereo unspecified),u,-16%,1.6µM*
O=C(COc1ccc([N+](=O)[O-])cc1)Nc1ccc(C(=O)NCc2cccnc2)cc1,34,-3%,-2%
CCOC(=O)C1(C)C=C(Nc2ccc(O)cc2)C(=O)N1c1ccc(O)cc1 (stereo unspecified),-12,-6%,3.5µM*
CN(C)/C=N/C1=C(C#N)C(c2cccs2)c2ccc3ccccc3c2O1 (stereo unspecified),x,x,0.32µM*
CC(=O)c1ccc(N2CCN(C(=S)Nc3cc(C)ccc3C)CC2)cc1,-90*,-4%,4%
O=C1c2cccc3c(O)ccc(c23)C(=O)N1Cc1ccccc1,-90*,-29%,-8%
CC1C/C(=N\NC(=O)CCc2ccc(S(=O)(=O)N3CCOCC3)cc2)CC(C)(C)C1 (stereo unspecified),-17,-6%,u
O=C(CSC1=NC(=O)C(Cc2ccccc2)C(=O)N1)NC1CCCCC1 (stereo unspecified),u,1%,-9%
Cc1cccc2cc(CN(Cc3ccc(F)cc3)C(=O)N(C)C)c3nnnn3c12,-1,-3%,-15%
CN(Cc1ccccc1)c1ncnc(N)c1[N+](=O)[O-],x,x,2%
O=C(c1cccc(NS(=O)(=O)c2cccc([N+](=O)[O-])c2)c1)N1CCOCC1,x,x,-3%
CCN(CC)C(=O)c1cn(-c2ccccc2)nc1-c1ccc2c(c1)OCCO2,x,x,-8%
CN(C)C(=O)n1nnnc1Cc1ccc(-c2ccccc2)cc1,x,-11%,1µM*
CC(=O)c1cccc(NC=C2C(=O)OC3(CCCCC3)OC2=O)c1,0,-26%,2.2µM*
CCOCC(=O)N1CCc2ccccc21,55,-1%,3.5µM*
COc1ccc(C2=C(CC(=O)O)C(=O)CC2)cc1,18,u,u
CC(C)CC1(C(=O)NCCc2c[nH]c3ccccc23)C=CCN1C(=O)c1ccccc1 (stereo unspecified),39,-11%,-3%
CCOC(=O)c1c(N2C(=O)C3C4C=CC(O4)C3C2=O)sc2c1CCCC2 (stereo unspecified),-23,16µM*,2.2µM*
CCOC(=O)c1c(NC(=O)CN2CCN(C(=O)c3ccco3)CC2)sc2c1CCCC2,-100*,-19%,24µM*
O=C(COc1ccccc1)N1CCN(c2ccc([N+](=O)[O-])c(N3CCCCC3)c2)CC1,22,-15%,10µM*
COC(=O)C/C=C/[C@@H](C)[C@H](NC(=O)OCC(Cl)(Cl)Cl)c1ccc2ccccc2c1,x,-5%,-7%
SMILES,PNC inhibitor,HPGD block,ALDH1A1 inh
N/C(COc1ccccc1)=N\NC(=O)c1cccnc1Oc1ccccc1,9,-14%,-8%
CCC1=C2CC[C@H]3C(=O)NC(=O)[C@H]3[C@H]2[C@@]2(C)C(=NCC(=O)OC)OC(=O)N2C1=O,x,-7%,-3%
CCCCC(CC)CNC(=O)C1C2C=CC(C2)C1C(=O)O (stereo unspecified),u,-6%,6%
O=C(Nc1ccc(S(=O)(=O)Nc2ccccn2)cc1)C(F)(F)F,x,x,-5%
Cc1cc(C(=O)CCl)c(C)n1CCc1ccccc1,x,x,0.032µM*
CS(=O)(=O)N1CCCC(C(=O)NCCCN2CCOCC2)C1 (stereo unspecified),u,-11%,5%
Oc1c(C=NCc2ccccc2)sc2ccccc12,x,x,-4%
CC(C)(C)c1ccc(/C=N/Nc2cccc(C(=O)O)c2)cc1,x,x,-2%
C=CCNC(=O)CSc1ccc(Cl)cc1,u,-15%,14%
CC(c1ccccc1)n1cc(C(=O)NCc2ccncc2)nn1 (stereo unspecified),u,-9%,1%
CC(=O)N(C)c1ccc(NC(=O)c2cnn(C)c2)cc1,57,-7%,-3%
CCN(CC)c1nc2n(c(=S)n1)CCS2,-88*,-13%,9%
